biological target: IFT52; assay: pooled miR-30 sensor sort-seq; sequence = guide strand; conditions: shRNA
Also: reference of the scale not given here.

Row | Sequence | sensor-assay potency score (higher = more potent)
1 | TGAATCTTCCAATTACTCCGAA | 0.152
2 | TGAACATGTGACATGAACCAAG | -0.609
3 | TAATCCACAGTTTTACTCCATT | -1.37

biological target: IGFBP3; assay: as above; conditions: shRNA

Row | Sequence | sensor-assay potency score (higher = more potent)
4 | TTCTTGATGATGATTATCTTTG | -1.16
5 | TCGTAGTCAACTTTGTAGCGCT | -0.259
6 | TATCTTTGAATGGAGGGGGTGG | -0.842
7 | TAGCATTTCCTGGAGCTGGCGG | -0.626
8 | TACTTATCCACACACCAGCAGA | -1.2
9 | TTTCTTGATGATGATTATCTTT | -1
10 | TTTAGCATGCCCTTTCTTGATG | -1.17
11 | ATCTGTGCTCTGAGACTCGTAG | -0.551
12 | TATCTGTGCTCTGAGACTCGTA | -0.405
13 | TAGTCAACTTTGTAGCGCTGGC | -0.23
14 | TTGATGATGATTATCTTTGAAT | -0.974
15 | TTTCTTATAAAATCCCTTCTTG | -0.488

biological target: IGFBP7; assay: as above; conditions: shRNA

Row | Sequence | sensor-assay potency score (higher = more potent)
16 | TGTCCTTTGAACTCCATAGTGA | -0.0168
17 | TTTTTGCTGATGCTGAAGCCTG | -1.34
18 | ATATTCTCCAGCATCTTCCTTA | 0.0623
19 | TATGGAAGGACCTTGCTCGCAG | 0.0924
20 | TAGAGGAGATACCAGCACCCAG | -1.77
21 | TCCATGACTACTTTTAACCATG | -1.58
22 | TATTTCTCTGTGTAAAACCAGT | -0.876
23 | TATAACTAAAGTGTTAGTGGAT | 0.0715
24 | TTTATTTTGTATTTCTCTGTGT | 0.392
25 | TTGCACACGCACACGCCGCTTA | -0.533
26 | TTATTTTGTATTTCTCTGTGTA | 0.738
27 | TAGTCTTGATGTGTGATCTTTA | -0.24

biological target: IGLL1; assay: as above; conditions: shRNA

Row | Sequence | sensor-assay potency score (higher = more potent)
28 | TAGCCTTGTTGGCTTGGAGCTC | -0.995
29 | TGCAGCTGTTGGGCGCAGCAGG | -1.51
30 | TGGACCGGCTGCTTCCTCCAGG | -1.11
31 | TTGGGCTGACTTAAAACGGTGA | -0.209
32 | TGCTCTGCGATGCAGCTGTTGG | -1.49
33 | TACTTGTTGTTGCTCTGTTTGG | -0.977
34 | TGAGACACACCAGTGTAGCCTT | 0.221
35 | TACCACGGCCAGACCCAGCAGC | -0.916
36 | TCAGGTAGCTGCTGGCCGCGTA | -0.554
37 | TTGTTGTTGCTCTGTTTGGAGG | -1.19
38 | AGACACACCAGTGTAGCCTTGT | -0.487
39 | TCACCGTCAAGATTCCCGGATA | -1.01

— the OligoGym collection
